# Assay outcomes: PubChem, several laboratories
# TWEAK-Fn14 inh – inhibitors of TWEAK-Fn14 signaling, primary screen, luciferase reporter cells, uHTS | TWEAK-stimulated Fn14 reporter cells, luciferase luminescence, 8 h | inhibition, % at 10 µM | 2% of 360,000 active; in the data active = inhibition above about 50%
# Shn3 inh set2 – reduction of Shn3 3'UTR firefly luciferase signal, primary screen, Schnurri-3 inhibitor project, cell-based, Clone20 osteoblasts, set 2. Clone20 osteoblast Shn3 3'UTR firefly luciferase, 24 h. inhibition, % at 12.5 µM. 0.52% of 360,000 active;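 active = mean inhibition of at least 75% with every replicate also reaching 75%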;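 note: 0% = median of neutral control wells and 100% = pilot-screen positive control compound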
# MITF TRPM1 inh – inhibitors of MITF-dependent TRPM1 promoter reporter, primary screen, cell-based, SK-MEL-5, single point, luciferase; SK-MEL-5 TRPM1 promoter luciferase, 24 h; inhibition, % at 12.5 µM; 0.83% of 330,000 active;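 active = mean inhibition across replicates of 60% or more, whatever share of single replicates reaches that level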
# TROY NFkB inh – inhibitors of TROY-driven NF-kB signaling, primary screen, Q293 LMP1-TROYcd cells, NF-kB luciferase, uHTS; Q293 LMP1-TROYcd NF-kB luciferase reporter, 4 h; AID 1347056, 2019; 0.98% of 360,000 active; inhibition, % at 10 µM;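 active = compounds whose plate-normalised and pattern-corrected inhibition of the luciferase reporter signal at the single screening dose is 50% or more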
# Peg3 prom inh – Peg3 promoter-driven luciferase inhibitors, primary screen, cell-based, HeLa, luciferase luminescence. 1.7% of 360,000 active. AID 588405, 2011. inhibition, % at 20 µM. HeLa PEG-Prom luciferase reporter, overnight;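 active = inhibition of at least 50% at 20 µM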
# EBV LMP1 NFkB – EBV LMP1-driven NF-kappaB luciferase reporter inhibitors, primary screen, cell-based, luminescence, single point | 0.69% of 350,000 active | LMP1-induced NF-kappaB luciferase reporter cells | inhibition, % at 12.5 µM; in the data active = inhibition above about 41%;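 note: 0% = neutral control wells and 100% = reference inhibitor control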
# An asterisk follows results filed as active; / = not tested or not shown. Compounds with a hit are over-represented: about 4.1% of the library has one in this group of screens.
SMILES,TWEAK-Fn14 inh,Shn3 inh set2,MITF TRPM1 inh,TROY NFkB inh,Peg3 prom inh,EBV LMP1 NFkB
COCCN=c1scc(-c2cc(OC)c(OC)c(OC)c2)n1/N=C/c1c(C)[nH]c2ccccc12,54*,8,6,20,53*,10
NS(=O)(=O)c1ccc(N=Nc2ccc(O)c3ncccc23)cc1,31,78,33,19,56*,18
CCN(CC)S(=O)(=O)c1ccc(OC)c(NC(=O)Cn2cnc3c2c(=O)n(C)c(=O)n3C)c1,-7,11,6,14,22,-13
Cc1cccc(NC(=S)N/N=C/c2ccc(Cl)c([N+](=O)[O-])c2)c1,-26,9,10,-14,62*,16
C/C(=N\NC(=O)c1c(C)nc2ccccn12)c1cccc([N+](=O)[O-])c1,14,-16,16,20,6,6
CCOc1ccc(-c2c(C(=O)N/N=C/c3cccc(Br)c3)nnn2-c2nonc2N)cc1,-42,13,3,8,56*,-5
CN(C)c1ccc(-c2noc(-c3ccccc3O)n2)cc1,76*,32,3,27,-99,3
CCN(CC)S(=O)(=O)c1cccc(NC(=O)c2ccc(Sc3nncn3C)c([N+](=O)[O-])c2)c1,30,/,2,11,21,4
Cc1ccccc1P(=O)(c1ccccc1)c1ccccc1C,-16,2,/,-4,13,-1
CC1CCCC(NC(=O)CN2C(=O)NC(c3ccccc3)(c3ccccc3)C2=O)C1C (centres undefined),15,-5,-18,14,7,-12
Cc1ccc(N/C=C2\CCCCC2=O)nc1,-13,-12,-40,-6,-92,-11
ClC1=C(Cl)C(Cl)=C(Cl)C1=C/C=C/c1ccccc1,23,90*,92*,-4,107*,70*
COc1ccc(CN(C)C(=O)Cc2ccc(OC)c(S(=O)(=O)N3CCOCC3)c2)cc1,2,-4,1,10,6,-3
c1ccc2cc(Sc3ncnc4c3oc3ccccc34)ccc2c1,-26,-13,-30,-57,-145,-6
COc1cc(/C=N/N(C)S(=O)(=O)c2ccc(C)cc2)cc([N+](=O)[O-])c1O,9,-10,9,3,13,-9
O=[N+]([O-])c1cccc(C=NNc2ccc3ccccc3n2)c1O,97*,72,79*,75*,18,12
CCOc1ccc(NC(=O)Cn2cncc2-c2ccc([N+](=O)[O-])cc2)cc1,0,-9,36,-15,81*,-16
CCN1/C(=C/c2ccc3cc(C)ccc3[n+]2CC)Sc2ccc3sccc3c21,32,93*,100*,29,111*,21
Cc1ccc2nc(N(CCCN(C)C)C(=O)c3cc(-c4cccs4)nc4ccccc34)sc2c1,19,-3,44,-11,107*,2
Cn1ccc2c(-c3cccc(C=O)c3F)cc3c(c21)C1CCC3C1 (centres undefined),51*,8,/,55*,10,/
O=C(N/N=C/c1ccc(OC(F)F)cc1)c1cccc(S(=O)(=O)N2CCOCC2)c1,71*,10,6,10,3,-7
Cc1ccc(C2c3[nH]c4ccccc4c3C[C@H]3C(=O)N(c4ccccc4C(=O)N4CCC[C@H]4C(=O)O)C(=O)N23)cc1 (some centres undefined),-14,2,21,13,10,-15
COc1ccc(C2CC(c3ccccc3)=NN2C(=O)COC(=O)c2cnc(Cl)c(Cl)c2)cc1 (centres undefined),-71,-1,11,-45,99*,8
CSc1cccc(CN2CCC(CO)(Cc3cccc(C(F)(F)F)c3)CC2)c1,-16,49,0,-1,52*,0
CCOC(=O)c1ccc(Nc2ncnc3ccc(C)cc23)cc1,20,27,5,12,-6,-4
O=C1C(SCCO)=C(SCCO)C(=O)c2ccccc21,76*,93*,111*,32,100*,59*
O=C1NC(=S)N/C1=C\c1cccc([N+](=O)[O-])c1,17,3,-5,3,0,-3
CS(=O)(=O)N(CCc1ccccc1)CC(=O)NCc1ccco1,82*,3,-3,/,11,-7
